These results are taken from the supplement of paper PMC12350171.

Structures can show the parent of a compound that is named as a salt. Unmarked numbers belong to inactive results.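 How the source made its calls: active = AUC significantly below DMSO controls by Student t-fit with adjusted P under 0.01; inactive = not significantly reduced.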

This assay deals with Haemophilus parainfluenzae. Put plainly: growth AUC normalised to DMSO control (fraction of control); higher = less growth inhibition, active = hit call of the paper. To be noted: 20 µM. The gist of the method:
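After two anaerobic passages, pathogens were added at a starting OD578 of 0.01 to pre-reduced mGAM plates holding compound at 20 μM with 1% DMSO; hemin and NAD were supplemented for Haemophilus parainfluenzae. Sealed with breathable membranes, plates were read at OD578 hourly for 24 h, in three biological replicates. The trapezoidal rule, applied up to the exponential-to-stationary transition, gave the growth-curve AUC, which was normalised to DMSO controls on the same plate.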
Regarding `CC(C(=O)O)c1ccc(C(=O)c2ccccc2)s1` (centres undefined) [Tiaprofenic acid], the “growth AUC normalised to DMSO control” value was 1.

On to `CCOC(=O)c1ccc(N)cc1` [Benzocaine], for which the “growth AUC normalised to DMSO control” value is 1.02.

For `CC1(C)S[C@@H]2[C@H](NC(=O)[C@H](NC(=O)N3CCNC3=O)c3ccccc3)C(=O)N2[C@H]1C(=O)O` [Azlocillin sodium salt], the “growth AUC normalised to DMSO control” value is 0.0396 (active).

On to `CCOCCn1c(N2CCCN(C)CC2)nc2ccccc21` [Emedastine difumarate], for which the “growth AUC normalised to DMSO control” value is 1.

For `CC(CN(C)C)CN1c2ccccc2CCc2ccccc21` (centres undefined) [Trimipramine maleate salt], the “growth AUC normalised to DMSO control” value was 1.07.

In the case of `CNC1(C)C2CCC(C2)C1(C)C` (centres undefined) [Mecamylamine hydrochloride], the “growth AUC normalised to DMSO control” value is 0.988.

As to `CCC(NC(C)C)C(O)c1ccc(O)c(O)c1` (centres undefined) [Isoetharine mesylate salt], the “growth AUC normalised to DMSO control” value is 1.01.

Take `CCN(CC)CCOC(=O)C(c1ccccc1)c1ccccc1` [Adiphenine hydrochloride]: the “growth AUC normalised to DMSO control” value is 1.02.

On to `COc1ccc2cc(CCC(C)=O)ccc2c1` [Nabumetone], for which the “growth AUC normalised to DMSO control” value is 0.997.
